From US20210230599, “STEM-LOOP COMPOSITIONS AND METHODS FOR INHIBITING INTERLEUKIN-8” (VITRISA THERAPEUTICS, INC., published 2021)

target: Interleukin-8 (IL8, CXCL8), C-terminal His-tagged (Homo sapiens, UniProt P10145 SEQ:1-72); assay: competition; competition TR-FRET; L1 mutant; conditions: tags: C-terminal 6xHis (Sino Biological); ssRNA; 2'-F G, 2'-OMe A/C/U, 5' C6NH2, 3' idT
Method: Activity of each of these variants were tested using a time resolved competition TR-FRET assay in which the labeled parent Aptamer 3 was competed with increasing concentrations of unlabeled variants for binding to IL8 (FIG. 14). Briefly, 2-fold dilutions of thermally equilibrated aptamers were made in TR-FRET Buffer (50 mM MOPS, pH 7.4, 125 mM NaCl, 5 mM KCl, 50 μM CHAPS, 0.1 mg/mL BSA, 1 mM CaCl₂, and 1 mM MgCl₂). 5 μL of aptamer or control solution was added to 5 μl mix of 10 nM C-terminal His-tagged-IL8, 60 nM ALEXA FLUOR® 647-labeled Aptamer, and 5 nM anti-His-Eu (Perkin Elmer) in a black wall low volume 384 well plate (Greiner). For control, 5 μl of 1000-fold excess of unlabeled parent aptamer or 5 μl TR-FRET buffer alone was added to the mix of ALEXA FLUOR® 647-labeled aptamer, His-IL8, and anti-His-Eu. The plate was covered with a plate seal and subsequently incubated in the dark for 1 hour at room temperature. The plate was read on a Biotek CYTATION™ 5 plate reader. Samples were excited at 330 nm and fluorescent values were collected at 665 nm. Data analysis was performed by subtracting the background value and plotting as percent inhibition, normalized to baseline in the absence of competitor. The values were fit by [Inhibitor] vs. response—Variable slope (four parameters) using GraphPad Prism Version 7.0 and then normalized to aptamer control to obtain an IC₅₀ relative to parent aptamer. Data is presented as log values of relative IC₅₀.
To confirm the sequence conservation of this loop, variants of Aptamer 32 were made (4 base pair S1 version of parent Aptamer 8) where each position of L1 was individually replaced with the other 3 bases and tested for binding in the competition TR-FRET assay.

Sequence	binding signal
CGGUGCGAAAUGUGAGAUGGGUUGCCG	> 10 fold worse than Aptamer 8
CGGUGGUAAAUGUGAGAUGGGUUGCCG	> 10 fold worse than Aptamer 8
CGGUGGGCAAUGUGAGAUGGGUUGCCG	> 10 fold worse than Aptamer 8
CGGUGUGAAAUGUGAGAUGGGUUGCCG	> 10 fold worse than Aptamer 8
CGGUUGGAAAUGUGAGAUGGGUUGCCG	> 10 fold worse than Aptamer 8
CGGUCGGAAAUGUGAGAUGGGUUGCCG	> 10 fold worse than Aptamer 8
CGGUGGCAAAUGUGAGAUGGGUUGCCG	> 10 fold worse than Aptamer 8
CGGUGAGAAAUGUGAGAUGGGUUGCCG	> 10 fold worse than Aptamer 8
CGGUGGGGAAUGUGAGAUGGGUUGCCG	> 10 fold worse than Aptamer 8
CGGUGGAAAAUGUGAGAUGGGUUGCCG	> 10 fold worse than Aptamer 8
CGGUGGGUAAUGUGAGAUGGGUUGCCG	> 10 fold worse than Aptamer 8
CGGUAGGAAAUGUGAGAUGGGUUGCCG	> 10 fold worse than Aptamer 8
